SMILES strings stand for the structures. Values joined by “and” are separate entries in the source; they are usually repeats but may differ in a detail not shown here. Equal entries are not always repeated. Active and inactive are the calls of the source.
Further: test concentration not given here.

The nature of one test: JC-1 mitochondrial signal, unstimulated MM1S myeloma – cell-based, JC-1 fluorescence, 24 h, 100 nL compound, profiling panel (AID 1170). The following applies: MM1S mitochondrial potential, higher = more signal.
`C[C@@H]1CC[C@@H](C(=O)O)N[C@H]1c1ccc(-c2ccco2)cc1` yielded a z-score of 0.496.
On the same count and under the same terms, then `C=CCN(C(=O)C1N(C(C)(C)CO)C(=O)C2C(C(=O)O)C3C=CC21O3)C(C)(C)C` (centres undefined), with 0.88 and 0.351; and `C=CCN(C(=O)C(c1cccs1)N(C(=O)/C=C\C(=O)O)c1ccc(CCO)cc1)C(C)(C)C` (centres undefined), with 0.75 and 0.721; and `Cc1ccc(S(=O)(=O)N[C@H]2COC(=O)[C@@H](Cc3ccccc3)NC(=O)[C@@H](C)COC(=O)CC=C[C@@H]2C)cc1`, with 0.242 and -1.28.
In the case of `CC(C)[Si]1(C(C)C)OCc2cc(CCCc3cc4c(c(CCc5ccccc5)n3)[Si](C(C)C)(C(C)C)OC4)nc(CCc3ccccc3)c21`, the z-score is -0.38 and -0.852.
Still for that read-out and setting: then `O=c1n(-c2ccccc2)c(=O)n2n1CC[C@@H]1C(=NOC[C@@H](O)COCc3ccco3)[C@H]3O[C@H]3[C@@H](O)[C@@H]12`, with 0.181 and -0.00804; and `O=C1C[C@]2(c3ccc([N+](=O)[O-])cc3)C(=O)N(Cc3ccccc3)c3cc(CO)ccc3[C@H]2N1C1CCCCC1`, with -0.152 and -0.189; and `CCOC(=O)[C@H](CC(C)C)NC(=O)CCC1CC(OC(=O)NCc2cccc3ccccc23)CC2(CCCC(COC(=O)NCc3ccccc3)O2)O1` (some centres undefined), with -0.717.
Same read-out and setting: with `CCOC(=O)c1ccc(NC(=O)O[C@H]2[C@H](OC(=O)Nc3ccccc3)[C@H](OC(=O)Nc3ccccc3)[C@@H](OC)O[C@@H]2CO)cc1` the figure was -0.45 and -1.27; with `CC[C@@H]1C(Sc2ccccc2)C(C(=O)O)[C@H](c2ccc(C)cc2)N1S(=O)(=O)c1ccc(C)cc1` (some centres undefined), -0.152 and -0.291; with `CCCC[C@@H]1CN2[C@@H](CC[C@@H](C)[C@@H]2c2ccc(Br)cc2)C(=O)O1`, 0.0213 and -0.396.
Still for that read-out and setting: then `C=CCN(CCCCC)C(=O)C(c1cccs1)N(C(=O)/C=C\C(=O)O)c1ccc(CCO)cc1` (centres undefined), with -0.138 and -0.377; and `C=C(C)C(=O)OC[C@@H]1CN2[C@@H](CC[C@@H](C)[C@@H]2c2ccc(Br)cc2)C(=O)O1`, with -0.631; and `COC(=O)C1=C2N(Cc3ccccc3)C(C)=C(C(=O)OC)[C@@H](c3ccccc3)N2C(=O)[C@](O)(C(=O)OC)C1`, with 0.127 and 0.0283.
For the compound `C=C[C@@H](C)[C@@H](O)c1ccc(OCCO)cc1`, the z-score was 0.287 and -0.925.
Turning to `C=CCN(Cc1ccccc1)C(=O)C1N(C(C)(C)CO)C(=O)C2C(C(=O)O)C3C=CC21O3` (centres undefined), the z-score is -0.16 and -0.15.
In the case of `C=CCN(C(=O)C1N(C(C)(C)CO)C(=O)C2C(C(=O)O)C3C=CC21O3)c1ccc(OC)cc1` (centres undefined), the z-score was 0.646 and 0.841.
Still for that read-out and setting: with `COC(=O)c1c2oc(c1C(=O)OC)C(=O)N[C@@H](Cc1ccccc1)Cn1cc(nn1)C1(CCCCC1)NC(=O)N[C@H](CO)CC2` the figure was 0.559 and -0.594; with `C=C[C@H](C)[C@H](O)c1ccc(O)c2ccccc12`, -1.76 and 0.307; with `CCOC(=O)C[C@H]1[C@H](OC(=O)c2ccccc2-c2ccccc2)[C@@H](NC(=O)Cc2ccc(OC)cc2)c2cc(OCCCO)ccc2N1C(=O)c1ccc2ccccc2n1`, 0.82 and 0.248.
As for `CC(C)OC(=O)C=C1C[C@@H](c2ccccc2)O[C@@H](c2ccccc2)O1`, the z-score was -2.57 and -3.36.
Same read-out and setting: with `COC(=O)C1=C(C)N(Cc2ccccc2)C2=C(C(=O)c3ccccc3)[C@H](c3ccccc3)[C@@](O)(C(=O)OC)C(=O)N2[C@@H]1c1ccccc1` the figure was 0.573 and -0.514; with `COC(=O)[C@@]1(Cc2ccc(F)cc2)[C@H]2c3cc(C(=O)N4CCCC4)n(Cc4c(CO)[nH]cc(C)c4=O)c3C[C@H]2CN1C(=O)c1ccccc1`, 0.1 and 0.277; with `C[N+](C)(C)CCCCCCNC(=O)[C@H]1C[C@H]2C(=O)N[C@@H](CCCC[N+](C)(C)C)C(=O)N2[C@H]1c1ccc(O)cc1`, -0.657 and -0.528.
On the same count and under the same terms, then `CC(CO)N1C(=O)[C@@H]2C3C(=O)OCCC=C[C@H]3OC23C=CCN(CCN2CCOCC2)C(=O)[C@@H]13` (some centres undefined), with -0.137 and -0.0991; and `CCCC[C@@H]1CN2[C@H](c3ccc(Br)cc3)[C@@H](C)CC[C@H]2C(=O)O1`, with -1.19 and 1.26; and `CO[C@H]1COC(=O)CC=C[C@H](C)[C@H](OC)COC(=O)[C@@H](C)COC(=O)CC=C[C@@H]1C`, with 0.688 and 0.438.

The nature of another test: resazurin metabolic signal in A549 cells – cell-based, resazurin fluorescence, 24 h, PK04 Diversity Set, profiling panel (AID 1171). Conditions: A549 viability, higher = more signal, called active from +8 up or from −8 down. In general terms: Resazurin is reduced to fluorescent resorufin, in cell work by metabolically active cells.
As for `CO[C@H]1COC(=O)CC=C[C@@H](C)COC(=O)[C@H](CCSC)NC(=O)CC=C[C@@H]1C`, the z-score was -0.8 (inactive) and 0.705 (inactive).
Same read-out and setting: then `C=CCN(CCCCC)C(=O)C1N(C(C)(C)CO)C(=O)C2C(C(=O)O)C3C=CC21O3` (centres undefined), with 0.0106 (inactive) and -0.0941 (inactive).
The same measure, in the same setting: with `C=CCN1C(=O)[C@]2(O[C@H](CCn3cc(CCO)nn3)[C@@H]([Si](C)(C)c3ccc(OC)cc3)[C@@H]2C)c2cc(N3C(=O)c4cccc5cccc3c45)ccc21` the figure was -6.11 (inactive); with `CCC[C@@H]1C[C@@]1(CCC)[C@@H](NC(=O)c1ccc(-c2ccccc2)cc1)c1cccc(Cl)c1`, 2.06 (inactive) and 0.608 (inactive).
Regarding `C[C@@H]1CC[C@H]2C(=O)O[C@H](CN=[N+]=[N-])CN2[C@H]1c1ccc(Br)cc1`, the z-score was -0.854 (inactive) and 0.459 (inactive).
Turning to `C[C@@H]1CN2[C@@H](CC[C@@H](C)[C@@H]2c2ccc(Br)cc2)C(=O)O1`, the z-score was 0.131 (inactive) and -1.45 (inactive).
Regarding `COc1ccc(O[C@H]2C=C[C@@H](c3ccccc3)O[C@@H]2COC(=O)CCC(C)=NO[C@H](C)c2cn([C@H](CO)Cc3ccccc3)nn2)cc1`, the z-score is 0.385 (inactive) and 0.277 (inactive).
As to `CON(C)C(=O)c1nnc2c3ccccc3n(S(=O)(=O)c3ccc(C)cc3)c2n1`, the z-score was 0.617 (inactive) and -0.146 (inactive).
Consider `COc1ccc(COC(=O)NN=C2C[C@@H](O)[C@@H](O)[C@@H]3[C@@H]4C(=O)N(C(C)(C)C)C(=O)[C@@H]4CC[C@H]23)cc1`, for which the z-score was -0.581 (inactive).
Same read-out and setting: then `COC(=O)C1=C(C)N(Cc2ccccc2)[C@]23O[C@](C(=O)OC)(C(=O)N2[C@@H]1c1ccccc1)[C@@H](C(=O)OC)[C@H]3C(=O)OC`, with 0.415 (inactive) and -0.804 (inactive); and `C[C@@H]1CC[C@H]2C(=O)NC[C@@H](O)CN2[C@H]1c1ccc(Br)cc1`, with 0.153 (inactive) and -0.285 (inactive); and `C#CCCCON=C1C[C@@H](O)[C@@H](O)[C@@H]2[C@@H]3C(=O)N(C4CCCCC4)C(=O)[C@@H]3CC[C@H]12`, with 0.108 (inactive).
For `C[C@@H]1CC[C@@H](C(=O)O)N[C@H]1c1ccc(-c2ccco2)cc1`, the z-score is 0.115 (inactive).
On to `C=CCN(C(=O)C1N(C(C)(C)CO)C(=O)C2C(C(=O)O)C3C=CC21O3)C(C)(C)C` (centres undefined), for which the z-score was -0.777 (inactive) and -0.128 (inactive).
On the same count and under the same terms, with `C=CCN(C(=O)C(c1cccs1)N(C(=O)/C=C\C(=O)O)c1ccc(CCO)cc1)C(C)(C)C` (centres undefined) the figure was -0.0762 (inactive) and -0.389 (inactive); with `Cc1ccc(S(=O)(=O)N[C@H]2COC(=O)[C@@H](Cc3ccccc3)NC(=O)[C@@H](C)COC(=O)CC=C[C@@H]2C)cc1`, 0.0258 (inactive) and 0.392 (inactive); with `CC(C)[Si]1(C(C)C)OCc2cc(CCCc3cc4c(c(CCc5ccccc5)n3)[Si](C(C)C)(C(C)C)OC4)nc(CCc3ccccc3)c21`, 0.576 (inactive) and -0.19 (inactive).
Still for that read-out and setting: then `O=c1n(-c2ccccc2)c(=O)n2n1CC[C@@H]1C(=NOC[C@@H](O)COCc3ccco3)[C@H]3O[C@H]3[C@@H](O)[C@@H]12`, with -1.03 (inactive) and -0.872 (inactive).
Still for that read-out and setting: then `O=C1C[C@]2(c3ccc([N+](=O)[O-])cc3)C(=O)N(Cc3ccccc3)c3cc(CO)ccc3[C@H]2N1C1CCCCC1`, with 0.466 (inactive) and -0.352 (inactive); and `CCOC(=O)[C@H](CC(C)C)NC(=O)CCC1CC(OC(=O)NCc2cccc3ccccc23)CC2(CCCC(COC(=O)NCc3ccccc3)O2)O1` (some centres undefined), with 0.586 (inactive); and `CCOC(=O)c1ccc(NC(=O)O[C@H]2[C@H](OC(=O)Nc3ccccc3)[C@H](OC(=O)Nc3ccccc3)[C@@H](OC)O[C@@H]2CO)cc1`, with -1.11 (inactive) and -3.2 (inactive).
Consider `CC[C@@H]1C(Sc2ccccc2)C(C(=O)O)[C@H](c2ccc(C)cc2)N1S(=O)(=O)c1ccc(C)cc1` (some centres undefined), for which the z-score was -0.631 (inactive) and -1.02 (inactive).
Turning to `CCCC[C@@H]1CN2[C@@H](CC[C@@H](C)[C@@H]2c2ccc(Br)cc2)C(=O)O1`, the z-score is -0.335 (inactive) and -0.178 (inactive).
As for `C=CCN(CCCCC)C(=O)C(c1cccs1)N(C(=O)/C=C\C(=O)O)c1ccc(CCO)cc1` (centres undefined), the z-score was -0.235 (inactive) and -0.813 (inactive).
Still for that read-out and setting: with `C=C(C)C(=O)OC[C@@H]1CN2[C@@H](CC[C@@H](C)[C@@H]2c2ccc(Br)cc2)C(=O)O1` the figure was 0.173 (inactive); with `COC(=O)C1=C2N(Cc3ccccc3)C(C)=C(C(=O)OC)[C@@H](c3ccccc3)N2C(=O)[C@](O)(C(=O)OC)C1`, 1.83 (inactive) and -0.59 (inactive).
Regarding `C=C[C@@H](C)[C@@H](O)c1ccc(OCCO)cc1`, the z-score is 0.175 (inactive) and -0.652 (inactive).
Same read-out and setting: with `C=CCN(Cc1ccccc1)C(=O)C1N(C(C)(C)CO)C(=O)C2C(C(=O)O)C3C=CC21O3` (centres undefined) the figure was -0.363 (inactive) and 0.344 (inactive); with `C=CCN(C(=O)C1N(C(C)(C)CO)C(=O)C2C(C(=O)O)C3C=CC21O3)c1ccc(OC)cc1` (centres undefined), 0.377 (inactive) and 0.109 (inactive).
On the same count and under the same terms, with `COC(=O)c1c2oc(c1C(=O)OC)C(=O)N[C@@H](Cc1ccccc1)Cn1cc(nn1)C1(CCCCC1)NC(=O)N[C@H](CO)CC2` the figure was 0.976 (inactive) and 1.37 (inactive); with `C=C[C@H](C)[C@H](O)c1ccc(O)c2ccccc12`, -0.52 (inactive) and -0.539 (inactive); with `CCOC(=O)C[C@H]1[C@H](OC(=O)c2ccccc2-c2ccccc2)[C@@H](NC(=O)Cc2ccc(OC)cc2)c2cc(OCCCO)ccc2N1C(=O)c1ccc2ccccc2n1`, 1.26 (inactive) and 0.555 (inactive).
